The text below walks through data of PubChem BioAssay (Tox21).

Records with an inconclusive call do not appear. The source made the active and inactive calls. Calls follow the shape of the dose curve; as a rule, active = well fitted cell-killing curve with a large enough effect in the repeat runs; inconclusive = weak or mixed curves; inactive = no such curve, though single readings can be large or run the other way.

A short description of this assay: qHTS assay to identify small molecule antagonists of the androgen receptor (AR) signaling pathway - cell viability counter screen (AID 743033; also: nearly all actives have a fitted effect of over 45% in size). The note with it: AR-bla HEK293 viability, CellTiter-Glo luminescence, 16 h; series mostly up to 58.5 µM. The source says: National Center for Advancing Translational Sciences [NCATS]
NIH Chemical Genomics Center [NCGC]
U.S. Environmental Protection Agency [EPA]
National Institutes of Environmental Health Sciences [NIEHS]
National Toxicology Program [NTP]
U.S. Food and Drug Administration [FDA]
Androgen receptor (AR), a nuclear hormone receptor, plays a critical role in AR-dependent prostate cancer and other androgen related diseases. Endocrine disrupting chemicals (EDCs) and their interactions with steroid hormone receptors like AR may cause disruption of normal endocrine function as well as interfere with metabolic homeostasis, reproduction, developmental and behavioral functions. To identify the compounds that inhibit AR signaling, GeneBLAzer AR-UAS-bla-GripTite cell line (Invitrogen, Carlsbad, CA, USA) containing a beta-lactamase reporter gene under control of an Upstream Activator Sequence (UAS) stably integrated into HEK293 cells was used to screen the Tox21 10K compound library. The cytotoxicity of the Tox21 compound library against the AR-bla cell line was tested in parallel by measuring the cell viability using CellTiter-Glo assay in the same wells.
Tox21 Assay Protocol Summary:
AR-bla cells were dispensed at 2,000 cells/5 uL of assay medium per well into black wall/clear-bottom 1536-well plates using a Multidrop Combi (ThermoFisher Scientific, Waltham, MA) dispenser. After the assay plates were incubated at a 37C and 5% CO2 for 4 hr, 23 nL of compounds dissolved in DMSO, positive controls or DMSO only was transferred to the assay plate by a Pintool station (Kalypsys, San Diego, CA), followed by addition of 1 uL of agonist (R1881) in culture medium using a Bioraptr Flying Reagent Dispenser (FRD) workstation (Beckman Coulter, Indianapolis, IN, USA). The plates were incubated at a 37C and 5% CO2 for 16 h. After 1 uL of LiveBLAzerTM B/G FRET substrate was added using a Bioraptr FRD, the plates were incubated at room temperature for 2 h and fluorescence intensity was measured by an Envision plate reader (PerkinElmer, Shelton, CT). For cell viability readout that measures cytotoxicity, 4 ul/well of CellTiter-Glo reagent was added into the assay plates using a Bioraptr FRD. After 30 min incubation at room temperature, the luminescence intensity in the plates was measured using a ViewLux (PerkinElmer) plate reader.
(qHTS replaces the single test concentration by a dilution series.)
Take `CCN[C@H]1CN(CCCOC)S(=O)(=O)c2sc(S(N)(=O)=O)cc21`: the call was inactive.

As to `CCN(CC)C(=O)N(CC)CC`, the compound was classed as inactive.

As for `CCCCNc1cc(C(=O)O)cc(S(N)(=O)=O)c1Oc1ccccc1`, the result was inactive.

Regarding `CC1(C)S[C@@H]2[C@H](NC(=O)C(C(=O)O)c3ccccc3)C(=O)N2[C@H]1C(=O)O` (stereo not given in full), the result was inactive.

On to `CN1C(=O)CC(c2ccccc2)C1=O` (stereo not given), for which the outcome was inactive.

Turning to `CO[C@@]1(NC(=O)CSCC#N)C(=O)N2C(C(=O)O)=C(CSc3nnnn3C)CS[C@@H]21`, the compound was classed as inactive.

For the compound `O=C(O)c1ccccc1Nc1cc(Cl)ccc1C(=O)O`, the result was inactive.

On to `CNCCC(Oc1ccccc1OC)c1ccccc1` (stereo not given), for which the result was inactive.

With `N#Cc1ccc(C(c2ccc(C#N)cc2)n2cncn2)cc1`, the compound was called inactive.

Regarding `CC1CN(c2ccccc2)NC1=O` (stereo not given), the compound was called inactive.

`CC(C)(C)c1ccc(OC(=O)c2ccccc2O)cc1`: the outcome was inactive.

Take `CC(C)OC(C)C`: the result was inactive.

With `Cc1nnc(SCC2=C(C(=O)O)N3C(=O)[C@@H](NC(=O)Cn4cnnn4)[C@H]3SC2)s1`, the compound was called inactive.

For `CN1CCN(C2=Nc3cc(F)ccc3Cc3ccccc32)CC1`, the compound was called inactive.

`C=C(C)C(=O)OCCOP(=O)(O)O`: the outcome was inactive.

In the case of `OCC(CBr)(CBr)CBr`, the outcome was inactive.

In the case of `Clc1cccc(-c2cc(Cl)cc(Cl)c2)c1`, the compound was classed as inactive.

For `CC1(O)CSC(C)(O)CS1` (stereo not given), the compound was classed as inactive.

Take `CCCCCCOc1ccc(N)cc1`: the compound was called inactive.

Consider `COc1ccccc1OCC(O)COC(N)=O` (stereo not given), for which the compound was classed as inactive.

For `Nc1ccc(Oc2ccc(N)c(N)c2)cc1`, the outcome was inactive.

For `CCOC(=O)c1ccccc1O`, the compound was classed as inactive.

Turning to `CC1=C(CC(=O)O)c2cc(F)ccc2/C1=C\c1ccc(S(C)(=O)=O)cc1`, the result was inactive.

In the case of `Cc1cc2nc(N)sc2cc1C`, the compound was classed as inactive.

In the case of `CC/C=C\CCOC(=O)CCCCC`, the call was inactive.

Take `Cc1ccccc1C(=O)Nc1ccc(C(=O)N2CCCC(O)c3cc(Cl)ccc32)c(C)c1` (stereo not given): the result was inactive.

As to `CCN1CC(CCN2CCOCC2)C(c2ccccc2)(c2ccccc2)C1=O` (stereo not given), the compound was called inactive.

As to `CCCNC(C)C(=O)Nc1c(C)csc1C(=O)OC` (stereo not given), the compound was classed as inactive.

As for `CC(C)CC(=O)OCc1ccccc1`, the compound was classed as inactive.

Take `CC(C)S`: the compound was called inactive.

Take `COC(=O)N[C@H](C(=O)N[C@@H](Cc1ccccc1)[C@@H](O)CN(Cc1ccc(-c2ccccn2)cc1)NC(=O)[C@@H](NC(=O)OC)C(C)(C)C)C(C)(C)C`: the result was inactive.

On to `CC(=O)Nc1ccc(C)c(Cl)c1`, for which the compound was called inactive.

In the case of `Cc1ncc(CO)c(CN)c1O`, the outcome was inactive.

Consider `CCCCc1ccc2nc(NC(=O)OC)[nH]c2c1`, for which the result was inactive.

As for `CC(C)C[C@H](NC(=O)OCC1c2ccccc2-c2ccccc21)C(=O)O`, the call was inactive.

As for `C=CCCCCCCCCO`, the compound was classed as inactive.

As for `CCc1cc(Cl)c(OC)c(C(=O)NC[C@@H]2CCCN2CC)c1O`, the compound was called inactive.

Regarding `CCCCNCCCC`, the outcome was inactive.

For `C[C@]12C(=O)OC(=O)[C@H]1[C@H]1C=C[C@@H]2C1`, the outcome was inactive.

Turning to `Cn1cnc2c(F)c(Nc3ccc(Br)cc3Cl)c(C(=O)NOCCO)cc21`, the compound was called inactive.
